Experimental findings from PubChem BioAssay (NCATS) are described below.

Test [1] addresses Calcium and integrin-binding protein 1 (Homo sapiens) (UniProt Q99828). The experiment in a line: Primary qHTS for Identification of Calcium Integrin Binding Protein 1 (CIB1) Competitor (AID 1508620).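 Note: GST tagged CIB1 binding a fluorescein labelled alphaIIb integrin peptide tracer; top concentration of the series differs between compounds.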 The method, boiled down: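 Fluorescence polarization competition: CIB1-GST (1 uM final) preincubated with compound 15 min at room temperature, then FITC-labeled alphaIIb peptide (100 nM final) added for another 15 min. Polarization read at Ex 480/Em 540.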
In general terms: In qHTS, concentration-response curves come from the screen itself.

Test [2] is described as follows: Primary qHTS for inhibitors of nuclear receptor binding SET domain protein 2 (NSD2) in an isogenic RCH-ACV NSD2 p.E1099K mutant (9B) (AID 1645876). Note: nearly all actives have a fitted effect of over 70% in size. Note: potency is the fitted concentration of half-maximal effect.
A short description of test [3]: Confirmatory qHTS for small molecule stabilizers of the endoplasmic reticulum resident proteome: Secreted ER Calcium Modulated Protein (SERCaMP) assay (AID 1508628). Note: nearly all actives have a fitted effect of over 40% in size. The method, boiled down:
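GLuc-SERCaMP-expressing SH-SY5Y cells, pretreated 16 h with compound, are challenged with thapsigargin to empty ER calcium stores; after 4 h, coelenterazine is added directly to the medium and luminescence is imaged.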

Test [4] in a line: Counterscreen qHTS for small molecule stabilizers of the endoplasmic reticulum resident proteome: GLuc-NoTag assay (AID 1508627). The method, boiled down: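 Secreted GLuc lacking the SERCaMP modification is measured in SH-SY5Y cells exposed to compound for 19 h and then to thapsigargin (100 nM, 4 h) to deplete ER calcium; hits retested at 11 concentrations, up to 76.6 uM.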
In general terms: A counterscreen serves to expose hits that act by an unwanted route or on another target.

Test [5] concerns the target Papain (Carica papaya) (UniProt P00784). The experiment in a line: Primary qHTS assay for inhibitors of the protease papain (AID 1645873).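 Note: papain turnover of Z-FR-AMC read as the AMC fluorescence gain over 10 min.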
The target in test [6] is Cytochrome P450 2D6 (Homo sapiens) (UniProt P10635). The experiment in a line: Cytochrome P450 family 2 subfamily D member 6 (CYP2D6) small molecule antagonists: luciferase biochemical (cell-free) qHTS assay (AID 1645840; active = well fitted curve in the direction sought with a large enough effect in the repeat runs; an effect the other way counts as inactive or inconclusive; note: nearly all actives have a fitted effect of over 55% in size; note: potency is the fitted concentration of half-maximal effect). The method, boiled down:
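P450-Glo CYP2D6 system: proluciferin substrate converted by enzyme to luciferin, read by luminescence proportional to activity. Enzyme-substrate mix with compound 10 min at room temperature, then NADPH regeneration 1 h before detection reagent.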

Test [7] deals with Cytochrome P450 2C9 (Homo sapiens) (UniProt P11712). The experiment in a line: Cytochrome P450 family 2 subfamily C member 9 (CYP2C9) small molecule antagonists: luciferase biochemical (cell-free) qHTS assay (AID 1645842; active = well fitted curve in the direction sought with a large enough effect in the repeat runs; an effect the other way counts as inactive or inconclusive; note: nearly all actives have a fitted effect of over 55% in size; note: potency is the fitted concentration of half-maximal effect). The method, boiled down: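 P450-Glo CYP2C9 system: proluciferin substrate with enzyme in mix containing 0.4% BSA, 10 min at room temperature, then NADPH regeneration solution added and incubated 1 h at 37C. Detection reagent stopped reaction; luminescence read after 20 min as RLU.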
Chain of Cytochrome P450 2C9 (Homo sapiens) (P11712 whole entry, looked up): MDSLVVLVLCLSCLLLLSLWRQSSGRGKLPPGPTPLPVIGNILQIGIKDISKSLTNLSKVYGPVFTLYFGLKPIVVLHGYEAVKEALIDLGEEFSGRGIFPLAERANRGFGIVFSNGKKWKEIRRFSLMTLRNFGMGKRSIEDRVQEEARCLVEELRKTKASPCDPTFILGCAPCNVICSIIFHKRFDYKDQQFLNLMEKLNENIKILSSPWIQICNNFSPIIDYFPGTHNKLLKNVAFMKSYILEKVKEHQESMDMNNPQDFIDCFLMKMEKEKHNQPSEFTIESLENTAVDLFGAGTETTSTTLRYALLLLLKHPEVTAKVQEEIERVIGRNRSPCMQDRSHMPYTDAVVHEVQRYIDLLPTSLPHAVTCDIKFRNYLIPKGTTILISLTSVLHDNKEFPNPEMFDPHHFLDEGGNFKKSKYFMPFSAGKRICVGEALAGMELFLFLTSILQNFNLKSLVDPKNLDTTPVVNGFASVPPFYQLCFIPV

Test [8] in a line: Cell Viability qHTS for small molecule stabilizers of the endoplasmic reticulum resident proteome (AID 1508629).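 Note: human SH-SY5Y neuroblastoma cells carrying the GLuc-SERCaMP reporter; compound exposure about 46 h in total before the viability read.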 As to conditions: cell viability counter-screen, 100 nM thapsigargin for final 4 h.
Test [9] can be described thus: Primary qHTS for small molecule stabilizers of the endoplasmic reticulum resident proteome: Secreted ER Calcium Modulated Protein (SERCaMP) assay (AID 1508630). Put shortly:
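The SH-SY5Y reporter protocol was run at 3 concentrations up to 38.3 uM (primary) or 11 concentrations (follow-up): 16 h compound, 100 nM thapsigargin for 4 h, then extracellular luciferase luminescence.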

A short description of test [10]: Primary qHTS to identify inhibitors of SARS-CoV-2 cell entry (AID 1645846; calls by dose curve; note: potency is the fitted concentration of half-maximal effect; nearly all actives have a fitted effect of over 45% in size). As to conditions: activity change, negative = inhibition: at 57.1 µM (top of the series) unless noted. The method, boiled down: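 Data are normalized to wells receiving SARS-CoV-2-S pseudoparticles and those given bald particles. Entry signal was luciferase luminescence in stable hACE2 Expi293F cells, 48 hr post-infection, after 1 hr compound pretreatment.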

A short description of test [11]: Cytotoxicity counterscreen for inhibitors of SARS-CoV-2 cell entry (AID 1645845; calls by dose curve; note: nearly all actives have a fitted effect of over 50% in size). To be noted: outcome: dose series up to 57.1 µM unless noted. Put shortly:
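After a 15 min room-temperature ATPLite 1step step, luminescence reflected ATP remaining in HEK293-ACE2 cells exposed to compound for 1 h plus 48 h at 37 C, with percent activity set by cell and no-cell controls.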

Several values for one entry are separate records, joined by “and”; a condition that tells them apart may be missing. Equal values may be shown once. Inconclusive results are not listed. A call without a number means that no potency is given here. A number with no mark means an inactive call. Activity calls are given as the source filed them. Unless noted, calls come from the whole dose curve; as a rule, active = well fitted curve in the direction sought with a large enough effect; inconclusive = small, poorly fitted or top-dose-only effect, or another doubt; inactive = no such curve, though single readings can be large; an effect the other way counts as inactive or inconclusive.

Chain of Papain (Carica papaya) (P00784 whole entry, looked up): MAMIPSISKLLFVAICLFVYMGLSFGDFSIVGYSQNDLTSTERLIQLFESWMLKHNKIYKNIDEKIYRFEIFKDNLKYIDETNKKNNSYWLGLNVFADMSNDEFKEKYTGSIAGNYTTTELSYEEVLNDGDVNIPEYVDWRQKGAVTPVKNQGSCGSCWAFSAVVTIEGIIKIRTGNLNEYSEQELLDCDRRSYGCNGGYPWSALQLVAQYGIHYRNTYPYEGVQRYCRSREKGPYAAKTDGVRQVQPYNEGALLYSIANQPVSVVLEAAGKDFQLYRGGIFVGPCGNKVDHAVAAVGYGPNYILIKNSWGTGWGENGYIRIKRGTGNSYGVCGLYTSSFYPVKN
Chain of Cytochrome P450 2D6 (Homo sapiens) (P10635 whole entry, looked up): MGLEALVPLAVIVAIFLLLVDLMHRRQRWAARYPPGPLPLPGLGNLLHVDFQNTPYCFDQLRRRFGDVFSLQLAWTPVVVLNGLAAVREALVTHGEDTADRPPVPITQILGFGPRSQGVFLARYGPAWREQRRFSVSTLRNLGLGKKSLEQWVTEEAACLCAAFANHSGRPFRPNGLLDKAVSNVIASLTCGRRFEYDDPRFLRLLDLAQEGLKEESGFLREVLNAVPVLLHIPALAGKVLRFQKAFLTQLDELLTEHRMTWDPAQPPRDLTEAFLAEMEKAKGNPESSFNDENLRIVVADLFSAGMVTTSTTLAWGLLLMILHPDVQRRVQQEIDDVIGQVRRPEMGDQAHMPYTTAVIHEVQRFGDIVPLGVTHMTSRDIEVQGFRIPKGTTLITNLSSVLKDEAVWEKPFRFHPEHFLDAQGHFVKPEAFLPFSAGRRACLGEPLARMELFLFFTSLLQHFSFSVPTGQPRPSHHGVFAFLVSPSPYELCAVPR
Chain of Calcium and integrin-binding protein 1 (Homo sapiens) (Q99828 whole entry, looked up): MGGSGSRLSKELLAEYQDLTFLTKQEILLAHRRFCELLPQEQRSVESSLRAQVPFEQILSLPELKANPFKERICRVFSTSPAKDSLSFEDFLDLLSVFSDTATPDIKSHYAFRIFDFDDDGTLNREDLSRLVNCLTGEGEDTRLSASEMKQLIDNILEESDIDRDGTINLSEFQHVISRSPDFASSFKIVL

As for `CN1C(=O)c2ccccc2NC(=O)[C@]12O[C@@H]2c1ccccc1`, the Potency entry in [1] and in [2] was “inactive” each time.

`COc1ccc2c(c1)[C@@]13CCCC[C@H]1[C@@H](C2)NCC3`: the Potency entry in test [3] was “inactive”. As to `Cc1cc(C)cc(C(=O)OC2C[C@H]3CC[C@@H](C2)N3C)c1` (stereo not given in full), in test [4], the molecule was called inactive. With `[Cl-].[Cl][Pt].[NH2-].[NH2-].c1ccncc1`, in test [5], the Potency entry is “inactive”.

On to `COCC(C)N(C(=O)CCl)c1c(C)csc1C` (stereo not given), for which the Potency entry in [6] is “inactive”. Besides, the Potency in test [7] is 13.5 µM (active). For the molecule `C/C=C(\C)C(=O)O[C@H]1[C@H](OC(C)=O)[C@]2(CO)[C@H](O)[C@H](O)[C@]3(C)C(=CCC4[C@@]5(C)CC[C@H](O[C@@H]6O[C@H](C(=O)O)[C@@H](O)[C@H](O[C@@H]7OC[C@H](O)[C@H](O[C@@H]8OC[C@H](O)[C@H](O)[C@H]8O)[C@H]7O)[C@H]6O[C@@H]6O[C@H](CO)[C@@H](O)[C@H](O)[C@H]6O)C(C)(C)C5CC[C@]43C)[C@@H]2CC1(C)C` (stereo not given in full), the activity change, negative = inhibition in [1] is 1% [at 12.4 µM]. In addition, in [2], the activity change, negative = viability loss was -4.86% [at 9.23 µM].

`COC(=O)[C@@]12C(=O)C(C)C(=O)[C@]1(C)C(C)=C[C@H]1[C@]3(C=O)CC[C@H](OC(C)=O)C(C)(C)[C@H]3CC[C@@]12C` (stereo not given in full): the Potency entry in [1] and in [2] was “inactive” throughout. In the case of `COC1CC(O[C@H]2CC[C@]3(C=O)C4CC[C@]5(C)[C@@H](C6=CC(=O)OC6)CC[C@]5(O)[C@@H]4CC[C@]3(O)C2)OC(C)C1O[C@@H]1O[C@H](CO)[C@@H](O)[C@H](O)[C@H]1O` (stereo not given in full), the Potency entry in test [1] was “inactive”. Besides, the Potency in test [2] was 0.0541 µM (active). In the case of `CCCCCCCCOC(=O)c1ccccc1C(=O)OCCCCCCCC`, the Potency result in test [6] was “inactive”. In the case of `CC(Cc1ccccc1)NC=O` (stereo not given), the Potency result in test [7] was “inactive”. Turning to `CCCC(C)C1(CC)C(=O)NC(=O)NC1=O` (stereo not given), the Potency entry in test [6] and in [7] was “inactive” in each case. For the molecule `O[C@H]1[C@H]2[C@H](O)CCCN2C[C@H]1O`, in test [4], the molecule was called inactive. The max response in [8] was 13.7% and 34.4%. Take `CCC(C)(C#N)O[C@@H]1O[C@H](CO)[C@@H](O)[C@H](O)[C@H]1O` (stereo not given in full): the Potency result in test [1] and in [2] was “inactive” throughout. As to `CC(CCc1ccc(O)cc1)O[C@@H]1O[C@H](CO[C@H]2OC[C@](O)(CO)[C@H]2O)[C@@H](O)[C@H](O)[C@H]1O` (stereo not given in full), the Potency result in test [1] and in test [2] was “inactive” each time. For `O=[N+]([O-])/C=C/c1ccc2c(c1)OCO2`, in [5], the Potency result is “inactive”. For `CN(N=O)c1cc(O)ccc1O`, in test [9], the result was inactive. Moreover, the Potency entry in test [5] was “inactive”.

For `O=C1OC2(c3cc(Br)c(O)cc3Oc3c2cc(Br)c(O)[c]3[Hg])c2ccccc21` (stereo not given), the outcome in test [9] was inactive. In addition, the Potency in [10] is 10 µM (active). For the molecule `Cc1cccc(C(C)c2cnc[nH]2)c1C` (stereo not given), the result in test [9] was inactive.

On to `C#CC(C)(O)CC` (stereo not given), for which the Potency entry in [6] and in test [7] was “inactive” each time. For `C=CCN1CC[C@]23c4c5ccc(O)c4O[C@@H]2/C(=N/N=C2\CC[C@@]4(O)C6Cc7ccc(O)c8c7[C@@]4(CCN6CC=C)[C@@H]2O8)CC[C@@]3(O)C1C5`, in [9], the result was inactive. Take `COC1=CC(=O)O[C@@H](CCc2ccccc2)C1`: the Potency entry in [1] and in [2] was “inactive” in each case. `CCNC(C)Cc1cccc(C(F)(F)F)c1` (stereo not given): in test [6], the Potency is 3.79 µM (active). With `CCC1NC(=O)C2C(Cl)C(Cl)CN2C(=O)C(C(C)O)NC(=O)CC(c2ccccc2)NC(=O)C(CO)NC1=O` (stereo not given), the Potency result in test [1] and in test [2] was “inactive” each time. For `COc1ccc2c(c1)/C(=C/c1cnc[nH]1)C(=O)N2`, the outcome in [9] was inactive. Moreover, the Potency in test [2] is 13 µM (active). For the molecule `COC(=O)C12C(=O)C(C)(O)C(=O)C1(C)C(C)=CC1C34CCC(OC3=O)C(C)(CO)C4CCC12C` (stereo not given), the Potency result in [2] was “inactive”. As to `C[C@]12CC[C@H]3[C@@H](CC[C@@]45O[C@@H]4C(O)=C(C#N)C[C@]35C)[C@@H]1CC[C@@H]2O`, the outcome in test [11] was inactive. Also, the Potency in test [2] is 16.6 µM (active).

As to `O=C(NC(=O)c1c(F)cccc1F)Nc1ccc(Cl)c(Oc2ncc(C(F)(F)F)cc2Cl)c1`, the Potency is 1.51 µM (active) in [6] and 1.9 µM (active) in test [7]. For `O=C(N1CCOCC1)N1CCN(c2ccc(Cl)cc2)CC1`, the Potency result in [1] and in [2] was “inactive” in each case. As for `COCC1OC(=O)c2coc3c2C1(C)C1=C(C3=O)C2CCC(=O)C2(C)CC1O` (stereo not given), the Potency entry in [1] and in test [2] was “inactive” throughout. Take `CCC(C)(OC(C)=O)C(=O)O[C@H]1[C@H](OC(C)=O)C[C@@H]2[C@@](C)([C@@H]3C[C@H]4C=CO[C@H]4O3)[C@H](C)C[C@H](OC(C)=O)[C@@]2(COC(C)=O)[C@@]12CO2` (stereo not given in full): the Potency entry in [2] is “inactive”. Turning to `CC(C)(C)c1cc(O)ccc1O`, in test [7], the Potency was 12 µM (active).
